A selection: hits, their analogues and other compounds. The true share with any hit is near 3.4%.
FBW7 act – FBW7 E3 ligase activators, primary screen, biochemical, AlphaScreen, human. F-box/WD repeat-containing protein 7 (Homo sapiens), Q969H0. AlphaScreen FBW7–phospho-cyclin E peptide binding, activator screen. normalized activity (activation), % at 26.1 µM. 650,000 tested, 0.13% active; in the data active = normalized activity above about 1.9%;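 also: purified mutant Fbw7 with reduced substrate affinity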
Target sequence (Q969H0 whole entry, looked up): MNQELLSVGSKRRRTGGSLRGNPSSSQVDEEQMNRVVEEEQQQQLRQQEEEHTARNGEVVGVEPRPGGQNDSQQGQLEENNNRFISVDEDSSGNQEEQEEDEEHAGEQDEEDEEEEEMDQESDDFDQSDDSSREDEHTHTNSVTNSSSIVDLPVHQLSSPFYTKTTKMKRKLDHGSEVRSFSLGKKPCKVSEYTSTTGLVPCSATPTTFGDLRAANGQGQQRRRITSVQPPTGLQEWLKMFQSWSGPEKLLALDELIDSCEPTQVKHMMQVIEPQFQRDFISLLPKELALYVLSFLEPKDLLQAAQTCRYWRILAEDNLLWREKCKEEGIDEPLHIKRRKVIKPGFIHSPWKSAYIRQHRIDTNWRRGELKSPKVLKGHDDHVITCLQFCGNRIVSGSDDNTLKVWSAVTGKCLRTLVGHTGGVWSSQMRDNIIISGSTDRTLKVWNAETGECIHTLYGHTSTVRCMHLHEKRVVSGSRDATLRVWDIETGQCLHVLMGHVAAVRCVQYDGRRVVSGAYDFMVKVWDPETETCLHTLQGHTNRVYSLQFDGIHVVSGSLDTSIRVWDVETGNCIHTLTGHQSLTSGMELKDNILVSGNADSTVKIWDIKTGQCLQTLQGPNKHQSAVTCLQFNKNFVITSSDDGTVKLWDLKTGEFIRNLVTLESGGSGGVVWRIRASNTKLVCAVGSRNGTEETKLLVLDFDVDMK
MITF primary – MITF inhibitors, primary screen, biochemical, AlphaScreen, human. AID 1259374, 2018. Microphthalmia-associated transcription factor (Homo sapiens), O75030. AlphaScreen MITF homodimerization, bead proximity signal. 650,000 tested, 0.91% active. inhibition, % at 2.6 µM; in the data active = inhibition above about 50%;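 also: 0% = vehicle wells with protein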
GPR151 ag – activators of human GPR151, primary screen, cell-based, PathHunter beta-arrestin, luminescence; PathHunter beta-arrestin GPR151 cells; AID 1508602, 2020; activation, % at 11.2 µM; G-protein coupled receptor 151 (Homo sapiens), Q8TDV0; 650,000 tested, 1% active; in the data active = activation above about 4.9%;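 also: 0% = median of compound wells and 100% = cells with positive control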
TEAD-YAP inh – TEAD-YAP interaction inhibition, primary screen, TEAD-YAP interaction inhibitor project, luminescence, HEK-TIYL cells; TEAD-Gal4/YAP UAS-luciferase luminescence; inhibition, % at 9.12 µM; 640,000 tested, 1.4% active; AID 1259422, 2018; in the data active = inhibition above about 32%;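 also: 0% = median of test compound wells and 100% = reference inhibitor wells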
An asterisk follows results filed as active.

SMILES	FBW7 act	MITF primary	GPR151 ag	TEAD-YAP inh
OCCCNc1ccc2ncc(-c3ccc(F)cc3)n2n1	-0.1	1.7	-0.6	53.6*
O=C1/C(=C\C=C/c2ccc([N+](=O)[O-])o2)C(C(F)(F)F)=NN1c1ccccc1[N+](=O)[O-]	0.8	89.7*	1.4	15.3
Cc1nc(SCc2ccccc2)n[nH]1	0.1	-2.5	1.0	3.4
CCc1ccc2sc(N3CCC(C(=O)NC4CCCC4)CC3)nc2c1	-0.2	-4.4	3.1	65.0*
Cc1ccc(C2=CSC3=NS(=O)(=O)CCN23)c(C)c1	0.0	6.0	0.1	6.3
O=C(Nc1nc2ccccc2[nH]1)c1ccc(F)cc1	0.0	7.0	-7.7	43.3*
CCOc1ccc(-c2cc(=O)c3cc(O)ccc3o2)cc1	-0.2	8.4	-1.4	47.0*
CCc1ccc(Nc2c(-c3ccccc3)c(=O)c2=O)cc1	0.1	-0.5	-1.1	55.6*
Oc1cccc(-c2cnc3c(Nc4ccc5[nH]ccc5c4)nccn23)c1	0.0	-9.2	-1.6	97.0*
O=C(N/N=C/c1ccc2ncccc2c1)c1ccco1	0.0	10.8	-8.8	41.1*
N/C(=N\OC(=O)c1ccc(I)cc1)c1ccccn1	-0.1	-13.2	-7.5	80.9*
O=C(Nc1ccc2c3c(cccc13)CC2)c1cc(Br)ccc1Cl	-0.7	-4.3	2.5	55.0*
COc1c(O)cc2c(c1O)[C@@H]1O[C@H](CO)[C@@H](O)[C@H](O)[C@H]1OC2=O	-0.2	4.2	-1.8	-6.7
C/C(=N\NC(=O)c1cnccn1)c1cccs1	0.0	-365.9	-2.3	-14.1
C/C(CC(=O)Nc1ccccc1C)=N\NC(=O)C(=O)Nc1ccccc1C	2.0*	-9.9	1.0	-19.8
Cc1cccc(N(CC(=O)Nc2ccc3ccccc3c2)S(C)(=O)=O)c1C	-0.2	-9.0	0.2	-0.4
CCCCc1nc2ccccc2c(C(=O)O)c1C	0.1	8.3	2.5	6.5
Cc1cc(C)c(CN2CCC3(CCC(CNC(=O)c4ccn(C)n4)O3)CC2)cc1C (configuration not stated)	0.1	-10.1	1.2	0.5
CCOCCC(=O)Nc1ccc2c(c1)OCCO2	-0.1	8.1	-2.1	39.1*
COc1ccc(OC)c(NC(=S)NC(=O)COc2ccc(C)cc2)c1	-0.1	8.7	-0.1	8.1
OCCCNc1ccc2ncc(-c3cccc(Cl)c3)n2n1	-0.5	0.2	0.2	53.1*
CC(C)(C)OC(=O)N1CCc2c(cnn2-c2cccc(C(=O)Nc3ccc(N4CCOCC4)cc3)c2)C1	4.1*	12.4	-0.9	0.7
CCCN1CCc2nnc(C(NS(C)(=O)=O)C(C)C)n2CC1 (configuration not stated)	-0.1	-2.5	1.7	-0.8
COc1cc(Cc2nc3cc(C)c(C)cc3[nH]c2=O)cc(OC)c1OC	0.1	4.0	-0.6	54.6*
Cc1ccc(C)c(Cc2c(C)nc3c(C(=O)NCCC(C)C)cnn3c2C)c1	0.0	0.2	1.4	3.6
SMILES	FBW7 act	MITF primary	GPR151 ag	TEAD-YAP inh
CCN(Cc1ccccc1)S(=O)(=O)c1cc(C(=O)Nc2ccc(Br)cc2)ccc1F	-0.1	-0.6	1.3	50.3*
CCOC(=O)/C(Cl)=N\Nc1ccccc1	0.0	31.4	0.4	16.1
Brc1cnc(NC2CCN(Cc3ccccc3)CC2)nc1	-0.1	-2.0	-0.6	44.4*
CCn1c(SCC(=O)Nc2ccc(C(C)C)cc2)nc2ccsc2c1=O	0.7	-11.5	0.9	0.3
CCCN(CCC)S(=O)(=O)c1ccc(C(=O)Nc2nc(-c3ccc(Cl)c(Cl)c3)cs2)cc1	-0.1	-8.4	1.1	17.6
CC(Nc1cccc2ccccc12)C(=O)N/N=C/c1ccc(O)cc1 (configuration not stated)	-0.2	8.1	-0.4	34.4*
COc1cccc(CN2CCN(C3CCN(Cc4ccccc4)CC3)CC2)c1	0.0	21.6	0.3	14.8
O=C(Nc1nc2c(s1)CCCC2)c1cc(=O)c2ccccc2o1	-0.1	8.7	-1.5	17.8
COc1ccc(CC(=O)NCc2ccco2)cc1	-0.2	8.4	4.5	8.1
Cc1ccc2nc(-c3ccc(O)cc3)sc2c1	0.1	9.0	-7.3	98.0*
CN(C)CCN(C(=O)CCl)C1CCS(=O)(=O)C1 (configuration not stated)	0.5	18.3	-0.2	8.9
O=C(NCc1cccc(C(F)(F)F)c1)c1cccc(N2CCC(N3CCOCC3)CC2)n1	-0.1	-9.3	1.8	35.8*
OCc1ccccc1-c1cnc2c(Nc3ccc4[nH]ccc4c3)nccn12	0.0	13.4	-4.7	92.8*
CCc1nc2sc(C(=O)OC)c(N)c2c2c1CCCC2	0.0	-15.2	0.9	-4.2
O=C(NCc1cccc(C(F)(F)F)c1)c1csc(Nc2ccc(C(F)(F)F)cc2)n1	0.0	-11.4	1.3	-5.7
CCOc1cc(C(NC(=O)CC)c2cc([N+](=O)[O-])c3cccnc3c2O)ccc1O (configuration not stated)	-0.5	53.5*	0.4	-6.0
O=C1CCCN1CCCNc1nc(Nc2ccc(N3CCOCC3)cc2)c2ncn(-c3ccsc3)c2n1	-0.1	18.7	0.0	47.1*
C[C@@H]1O[C@@H](OC[C@H]2O[C@@H](Oc3c(-c4ccc(O)c(O)c4)oc4cc(O)cc(O)c4c3=O)[C@H](O)[C@@H](O)[C@@H]2O)[C@H](O)[C@H](O)[C@H]1O	-0.2	83.4*	-0.7	3.0
COc1cc(Nc2nc(Nc3ccnn3C)nc3c2ncn3-c2ccsc2)cc(OC)c1OC	0.0	15.8	0.0	62.7*
O=c1c(O)cc([C@H]2Oc3cc(O)cc(O)c3C[C@H]2O)cc2c([C@H]3Oc4cc(O)cc(O)c4C[C@@H]3O)cc(O)c(O)c12	-0.3	76.3*	-0.9	-6.3
O=C(Cn1cnc([N+](=O)[O-])c1[N+](=O)[O-])Nc1ccc(Cl)cc1	-0.1	2.4	0.2	87.0*
CC(C)OC(=O)C1=C(N)OC2=C(C(=O)CCC2)C1c1ccc(Cl)cc1 (configuration not stated)	0.1	-4.1	-0.1	5.0
O=C(c1ccc(CS(=O)c2ccccc2)o1)N1CCN(c2ccccc2)CC1 (configuration not stated)	0.1	10.0	0.7	42.0*
O=C(Cn1cnc([N+](=O)[O-])n1)Nc1cccc(C(F)(F)F)c1	0.1	1.6	-1.3	0.1
O=C(NC1CCCC1)C(c1ccco1)N(C(=O)c1ccco1)c1cccc(F)c1 (configuration not stated)	0.0	2.3	-0.5	-5.6
SMILES	FBW7 act	MITF primary	GPR151 ag	TEAD-YAP inh
O=C(CSc1nc2ccc(NC(=O)c3ccccc3Cl)cc2s1)Nc1cccc([N+](=O)[O-])c1	0.1	9.9	-0.3	32.2*
NS(=O)(=O)c1ccc(CCNC(=O)CCCn2c(SCc3ccccc3)nc3ccsc3c2=O)cc1	0.1	14.9	-0.8	5.1
OCCCNc1ccc2ncc(-c3ccc(Oc4ccccc4)cc3)n2n1	0.1	9.7	1.2	49.5*
Cc1nc(C)n(-c2ccc(Nc3ncc(F)c(-c4cc(F)cc(N5CCOCC5)c4)n3)cc2)n1	-0.3	-5.1	1.9	-1.9
CCc1nnc(NC(=O)c2ccoc2C)s1	0.4	20.7	-5.5	-21.4
COc1cc(/C=N/O)ccc1OCc1cccc(C(=O)O)c1	0.0	0.3	-9.1	93.8*
Cc1ccc(S(=O)(=O)n2cnc3cc(C)c(C)cc32)cc1C	0.1	23.5	0.6	38.7*
O=C(c1ccc([N+](=O)[O-])c(Cl)c1)N1CCN(Cc2ccc3c(c2)OCO3)CC1	-0.2	29.8	-0.3	51.4*

Screening data deposited in PubChem BioAssay by The Scripps Research Institute Molecular Screening Center.
